# Screens: PubChem BioAssay, Broad Institute
# The full list was thinned out, with hits kept by preference.
# Tgondii IFNg: T. gondii growth inhibition under IFN-gamma; Toxoplasma gondii growth in IFN-gamma-treated host cells; active compounds read low; activity change, negative = inhibition, % (concentration not given with the values); hit rate 3.8% among 69,000; AID 1259416; in the data active = activity change below about -70%, passing the limit was not always enough;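 also: host cells are HeLa cells infected with Toxoplasma gondii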
# Starred values were filed as active, the others as inactive; i = inactive; ! = not confirmed by another sample.
SMILES,Tgondii IFNg
Cc1cccc(C(=O)Nc2ccc(-c3nc(-c4ccccc4)co3)cc2)c1,23
CN1CCn2c(nnc2C2CCN(C(=O)c3ccccc3)CC2)C1,2
COc1ccc(-c2nc(Cn3nnc(C(=O)Nc4cc(F)ccc4C)c3C)c(C)o2)c(OC)c1,114
Cc1cc(C)n(CCn2ccnc2-c2cc3ccccc3o2)n1,-5
CNCCn1c(=O)c2cc(OC)c(OC)cc2c2cnc3cc4c(cc3c21)OCO4,-80*
Cc1oc(-c2ccc(NC(=O)Cc3ccc(Cl)cc3)cc2)nc1Cn1cccn1,-36
O=C(NCCc1csc(-c2ccc(F)cc2)n1)c1ccccc1,-81*
CN(Cc1cc(-c2ccccc2)no1)Cc1cnn(C)c1C1CC1,20
CC1CCN(CCCC(=O)c2ccc(F)cc2)CC1,12
CCc1noc(CC)c1C(=O)Nc1nc(CS(=O)(=O)c2ccc(C)cc2)cs1,-66
Cc1nc(-c2cccc(F)c2)nc2c1CN(S(=O)(=O)c1ccc(F)cc1)CC2,-3
Cc1sc2ccccc2c1-c1nccn1CC1CC(=O)N(C2CC2)C1 (centres undefined),13
Cc1cc(CNC(=O)c2ccc(-n3cnnc3)cc2Cl)c2[nH]c(C)c(C)c2c1,41
CCOC(=O)C1CCN(C(=O)c2sc(-c3cn(C(C)C)c4ncccc34)nc2C)CC1,-51
O=C(O)Cn1c2c(c3ccccc31)CCC2,-92*
Cc1ccc(Nc2nc(C(=O)Nc3ccccc3Cl)nc3ccccc23)cc1,-58
Cc1nn(CCO)cc1CN1CCN(S(=O)(=O)c2ccccc2)CC1,-7
COc1ccc(-c2ccc(SCC(=O)Nc3ccccc3C(F)(F)F)nn2)cc1,51
CC1CCN(S(=O)(=O)c2ccc3c(c2)CCC(=O)N3CC(=O)Nc2ccc(C(C)C)cc2)CC1,-73*
Cc1cc(C)c(S(=O)(=O)N2CCC3(CC2)Nc2cc(F)ccc2-n2cccc23)cc1C,-42
Cc1cnn(Cc2nc(-c3ccc(NC(=O)c4ccccc4)cc3)oc2C)c1,-38
COc1ccc(-c2nc3cnccn3c2NCCC(=O)N2CCC(C)CC2)cc1,156
Cc1noc(C)c1CCNc1ncc2c(n1)c1ccc(Cl)cc1n1ccnc21,-73*
CCOC(=O)c1c[nH]c2ccc(OC)cc2c1=O,-88*
NC(=S)N/N=C/c1ccncc1,11
SMILES,Tgondii IFNg
Cc1ccc(-c2cc3c(=O)n(Cc4nc(-c5ccccc5C)oc4C)ccn3n2)cc1C,21
O=C(Nc1ccccc1-c1ccccc1)c1csnn1,2
CCOc1ccc(-c2nc(CN(c3ccccc3C)S(=O)(=O)c3cccs3)c(C)o2)cc1,-60
CN(C)CC1(O)CCN(C(=O)Cn2c(C3CC3)nc3ccccc32)C1 (centres undefined),4
COc1ccc(CNC(=O)c2ccc(-c3nc(CN4CCc5ccccc54)c(C)o3)cc2)cc1OC,142
Cc1cccc(-c2nnc(-c3nc(NCCc4c(C)noc4C)c4ccccc4n3)o2)c1,-17
COCC1CN(Cc2c(C)noc2C)Cc2cncn2C1 (centres undefined),-6
CCn1c(-c2cc(NC(=O)c3cnccn3)n[nH]2)cc2ccc(OC)cc21,-103*
CS(=O)c1ccc(-c2nc(-c3ccc(F)cc3)c(-c3ccncc3)[nH]2)cc1 (centres undefined),-90*
CN1CCC2(CC1)CN(C(=O)CCC(=O)Nc1cccc(F)c1)CCN2C,0
CS(=O)(=O)N1CCCC12CCCN(S(=O)(=O)c1cc(F)cc(F)c1)C2 (centres undefined),1
Cc1cc(C)cc(NC(=O)C(=O)NCCc2sc(-c3cccc(C)c3)nc2C)c1,46
COC[C@H]1CCCN1Cc1cccc(C(=O)Nc2ccc(F)cc2F)c1,8
CC1CCN(c2ncnc3c2cnn3CC(=O)NCc2ccc(F)cc2)CC1,-95*
O=C(COc1ccccc1)N1CCC2(CC1)Nc1ccc(Cl)cc1-n1cccc12,-84*
C[C@@H]1CN([C@@H](C)CO)S(=O)(=O)c2ccc(C#CC3(O)CCCC3)cc2O[C@H]1CN(C)C(=O)Nc1cccc(F)c1,-92*
Cc1noc(C)c1NC(=O)Nc1ccc2c(c1)C(=O)N([C@@H](C)CO)C[C@@H](C)[C@@H](CN(C)S(=O)(=O)c1cccs1)OCCCC[C@H](C)O2,i
Cc1cc(N2CCNC(C)C2)nc(-c2ccccc2)n1 (centres undefined),-8
CCCN(C)C[C@H]1Oc2cc(/C=C/c3ccccc3)ccc2S(=O)(=O)N([C@H](C)CO)C[C@H]1C,-92*
O=C(NC(=O)c1csnn1)Nc1cc(C(F)(F)F)cc(C(F)(F)F)c1,-101*
COc1cc(C(=O)NN2C(=O)CSC2=S)ccc1O,52
Nc1nccc2c1ncn2[C@@H]1O[C@H](CO)C(O)C1O (some centres undefined),-3
CCCN1C(=O)CCc2cc(NC(=O)c3ccc(CC)cc3)ccc21,-59
O=C(O)c1cc(C2CC2)nc2ccc(-c3cccc4c3CCNC4)cc12,2
O=C(c1ccccc1)c1ccc(O)c(C(c2ccccc2Cl)N2CCCCC2)c1O (centres undefined),-97*
SMILES,Tgondii IFNg
CCCCC(=O)Nc1cc(NC(=O)c2ccncc2Cl)ccc1OC,-30
CCn1cc(C(CNC(=O)Nc2ccc(OC)cc2)c2cccnc2)c2ccccc21 (centres undefined),i
CC(C)C(=O)c1ccc2nnc3ncn(CCN(C)C)c3c2c1,65
CCN1CCOCC12CCN(C(=O)c1cnccn1)CC2,-11
CC1(C)C2CCC1C(CS(=O)(=O)Oc1cccc(-n3cnnn3)c1)C2=O (centres undefined),-1
CCOc1ccccc1NC(=O)Cn1ncc2c(N3CCC(C)CC3)ncnc21,-2
CCc1cccc(NC(=O)c2c(O)c3cccnc3n(-c3ccccc3)c2=O)c1,-38
CCCCC(=O)Nc1ccc(-c2nc(-c3ccccc3)co2)cc1,5
O=C(O)c1ccccc1Nc1cccc(C(F)(F)F)c1,-73*!
O=C(CCC(=O)N1CCCC(O)(CO)C1)c1ccccc1 (centres undefined),-1
COc1ccccc1CN(c1nc(CCN)nc2ccccc12)C1CC1,80
C[C@H]1CN([C@@H](C)CO)S(=O)(=O)c2ccc(C#CC(C)(C)O)cc2O[C@H]1CN(C)Cc1ccc(F)cc1,-32
O=C1SCCc2c1n(Cc1ccccc1)c1ccccc21,23
COc1cc(C(=O)Nc2ccccc2-c2nc3ccccc3s2)cc(OC)c1OC,-90*
COc1cccc(NC(=O)Nc2ccc(-c3nc(-c4cccc(Br)c4)co3)cc2)c1,19
CC(=O)NCCC1CCCCN1C(=O)C(=O)Nc1ccccc1Cl (centres undefined),4
Cc1ccc(-c2nnc(-c3nc(NCCc4ccco4)c4ccccc4n3)o2)cc1,362
Cc1cc(C)n(Cc2nc(-c3ccc(NC(=O)c4ccc(C)c(F)c4)cc3)oc2C)n1,17
O=C(Nc1c(C(=O)NCc2cccnc2)[nH]c2ccccc12)c1ccc(Cl)cc1,-56
CN(C)c1cccc(C(=O)N2CSC[C@@H]2C(=O)NCCc2csc(-c3ccccc3)n2)c1,-7
C[C@H]1CN([C@@H](C)CO)C(=O)Cc2cc(NC(=O)C3CCCCC3)ccc2O[C@H]1CN(C)Cc1ccc(Cl)c(Cl)c1,-54
CCn1c(C)nc2cc(NC(=O)c3ccc(CN(C)C)cc3)ccc21,-5
